Shown are actives, neighbours in structure and some others; about 18% of the full set was active somewhere.
TDP1 block – TDP1 (human) enzyme inhibition | Q9NUW8 | recombinant TDP1, AlphaScreen DNA substrate cleavage | Potency, µM (highest dose often 130 µM), for the others: top-dose activity change, negative = inhibition, hits mostly inhibitors | hit rate 0.28% among 350,000 | AID 485290; note: potency is the fitted concentration of half-maximal effect; % is set by controls: 0 for no effect and ±100 for the full control effect; nearly all actives have a fitted effect of over 40% in size
Target sequence (Q9NUW8 whole entry, looked up): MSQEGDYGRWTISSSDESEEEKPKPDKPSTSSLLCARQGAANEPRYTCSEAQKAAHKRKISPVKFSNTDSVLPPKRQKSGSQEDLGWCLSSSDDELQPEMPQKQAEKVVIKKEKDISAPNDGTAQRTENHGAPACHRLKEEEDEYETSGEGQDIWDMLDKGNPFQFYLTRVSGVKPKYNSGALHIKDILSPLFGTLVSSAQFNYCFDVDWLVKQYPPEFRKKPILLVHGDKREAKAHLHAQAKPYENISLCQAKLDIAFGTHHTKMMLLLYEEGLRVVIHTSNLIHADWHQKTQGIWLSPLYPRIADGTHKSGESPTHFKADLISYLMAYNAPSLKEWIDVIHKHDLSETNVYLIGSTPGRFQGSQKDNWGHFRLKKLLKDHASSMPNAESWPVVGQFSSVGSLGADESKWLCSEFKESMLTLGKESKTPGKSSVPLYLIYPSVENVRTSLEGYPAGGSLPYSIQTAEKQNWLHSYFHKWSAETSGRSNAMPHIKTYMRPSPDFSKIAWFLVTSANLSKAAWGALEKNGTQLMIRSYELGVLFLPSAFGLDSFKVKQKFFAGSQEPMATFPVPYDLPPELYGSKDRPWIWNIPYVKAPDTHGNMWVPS
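E. coli-derived human Tdp1, 1 nM final. Cpd preinc 15 min RT; substrate 15 nM final, 5 min RT; AS bead mix 10 ug/ml final, 10 min RT. Signal loss = tyrosine-FITC cleavage. No-enzyme wells = max signal.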
DT40 TDP1 CPT – DT40-hTDP1 cell growth loss with CPT | chicken DT40 Tdp1-/-;hTDP1 cells + 20 nM CPT, ATP luminescence, 48 h | Potency, µM (highest dose often 46.2 µM), for inactives: top-dose activity change, negative = growth inhibition, usual class: inhibitors | hit rate 12% among 420,000 | AID 686979; note: potency is the fitted concentration of half-maximal effect; % is set by controls: 0 for no effect and ±100 for the full control effect; nearly all actives have a fitted effect of over 55% in size
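Chicken DT40 Tdp1-/- cells complemented with human TDP1, 400 cells/well, exposed to compounds plus 20 nM camptothecin for at least 48 h at 37 C; viability read as ATP content by CellTiter-Glo luminescence.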
TDP1 cell noCPT – qHTS for Inhibitors of human tyrosyl-DNA phosphodiesterase 1 (TDP1): qHTS in cells in absence of CPT | DT40 Tdp1-/- hTDP1 cells, no CPT, ATP luminescence, 48 h | Potency, µM (top dose mostly 46.2 µM), for inactives: at the highest dose activity change, negative = growth inhibition, hits mostly inhibitors | hit rate 15% among 420,000 | AID 686978, 2013; note: potency is the fitted concentration of half-maximal effect; % is set by controls: 0 for no effect and ±100 for the full control effect; nearly all actives have a fitted effect of over 55% in size
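Chicken DT40 Tdp1-/- cells stably complemented with human TDP1 were seeded at 400 cells/well with DMSO in place of 20 nM camptothecin. After compound pinning, cells grew at least 48 hr at 37 °C; viability read by CellTiter-Glo luminescence.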
TGFb SMAD3 inh – blocks TGF-b signaling | HepG2 CAGA-GFP TGF-b/SMAD3 reporter, GFP fluorescence, 18 h; TGF-beta stimulated, 500 pg/mL final | Potency, µM (highest dose often 46.1 µM), for inactives: at the top dose activity, negative = inhibition, usual class: inhibitors | hit rate 1.2% among 410,000 | AID 588855; note: potency is the fitted concentration of half-maximal effect; % is set by controls: 0 for no effect and ±100 for the full control effect; nearly all actives have a fitted effect of over 65% in size
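Smad-responsive CAGA-GFP expression was quantified in HEPG2 cells exposed to compounds and 500 pg/mL final TGF-beta for 18 h at 37 degrees C; unstimulated wells defined full inhibition.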
HepG2 tox – kills HepG2 cells in TGF-b inhibitor counter-screen. HepG2 CAGA-GFP viability, ATP luminescence, 18 h. Potency, µM (doses to about 46.1 µM), without a hit: at the highest dose activity change, negative = cytotoxicity, actives largely listed as cytotoxic. hit rate 0.76% among 410,000. AID 588856; note: potency is the fitted concentration of half-maximal effect
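HepG2 CAGA-GFP cells (1000/well, DMEM with 1% FBS) received compound, then TGF-beta at 500 pg/mL final, and were incubated 18 hours at 37 degrees C. Viability was read by CellTiter-Glo luminescence. Media-only wells were set as complete cell-killing and DMSO as no toxicity.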
IL1B secr inh – blocks inflammasome-driven IL-1 beta release; THP-1 LPS/ATP IL-1B secretion, AlphaLISA, 16 h; stronger effect = lower value; activity change, % at 57.5 µM; hit rate 4.7% among 360,000; in the data active = activity change below about -50%; inconclusive = mostly about -30% to -49%; note: % is set by controls: 0 for no effect and ±100 for the full control effect
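THP-1 cells pretreated 1 hr with compounds (up to 57.5 uM final), then stimulated with LPS (250 ng/mL final) plus ATP (1.25 mM final); secreted IL-1B measured by AlphaLISA after 16 hr, decreased signal indicating inhibition.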
* hit, by the source's call; i = inactive; u = inconclusive; x = no result shown; [ ] = another dose, or the depositor's remark. Unless noted, calls come from the whole dose curve; as a rule, active = well fitted curve in the direction sought with a large enough effect; inconclusive = small, poorly fitted or top-dose-only effect, or another doubt; inactive = no such curve, though single readings can be large; an effect the other way counts as inactive or inconclusive.

SMILES	TDP1 block	DT40 TDP1 CPT	TDP1 cell noCPT	TGFb SMAD3 inh	HepG2 tox	IL1B secr inh
Cc1cc(C(=O)COC(=O)c2cccnc2Cl)c(C)n1CC1CCCO1 (centres undefined)	0%	23µM*	u	-1%	-2%	25
N#CC1=C2SC=C(c3ccc(Br)cc3)N2CCCC1=O	-4%	u	23µM*	u	-43%	-12
COC(=O)[C@H]1[C@H]2C[C@@H]3c4[nH]c5cc(OC)ccc5c4CCN3C[C@H]2C[C@@H](OC(=O)COc2ccc(OC)cc2)[C@@H]1OC	x	-4%	-21%	x	x	x
CC(C)c1ccc(/C=C/c2[nH]c(=O)[nH]c(=O)c2[N+](=O)[O-])cc1	x	-25%	u	u	16µM*	-82*
CCn1c(SC(C)C(=O)NCC2CCCO2)nc2ccccc21 (centres undefined)	1%	-4%	-23%	3%	-1%	15
S=C(NCCCN(Cc1ccc(Cl)cc1)c1ccc(-c2ccccc2)cn1)NCCCN(Cc1ccc(Cl)cc1)c1ccc(-c2ccccc2)cn1	x	u	u	6%	0%	x
CC(=O)Nc1ccn(C2OC(C(COC(C)=O)NC(=O)C(Cc3ccccc3)NC(=O)OC(C)(C)C)C(OC(C)=O)C2OC(C)=O)c(=O)n1 (centres undefined)	4%	x	x	6%	13%	x
Cc1cccc(C)c1OCC(=O)N(Cc1ccc(N(C)C)cc1)C1CCS(=O)(=O)C1 (centres undefined)	7%	-29%	-25%	0%	-3%	0
COc1ccc(O[C@H]2C=C[C@@H](c3ccccc3)O[C@H]2COC(=O)CC/C(C)=N/O[C@@H]2O[C@H](COC(C)=O)[C@H](OC(C)=O)[C@H](OC(C)=O)[C@H]2OC(C)=O)cc1	7%[21 µM]	x	x	x	x	x
CC(=O)c1cc(-c2ccccc2)n(CCC(=O)NCCc2ccccc2)c1C	9%	u	u	-24%	-18%	x
COc1cc2c(cc1NC(=O)C(C)NCc1ccccc1)oc1ccccc12 (centres undefined)	-3%	u	16µM*	19%	2%	-6
CCN(CC)C1CCN(C(=O)c2cc(COc3ccccc3SC)on2)C1 (centres undefined)	6%	-12%	1%	-14%	-6%	0
O=C(Cn1c2ccccc2c(=O)c2cc([N+](=O)[O-])ccc21)Nc1ccccc1Cl	4%	u	13µM*	10%	3%	8
O=C(Cc1cccs1)Nc1nc(-c2ccc(F)cc2F)cs1	1%	10µM*	u	u	-52%	-70*
CCCc1cc(=O)oc2cc(OCc3ccc(C(=O)O)cc3)ccc12	x	6%	-5%	-1%	-1%	43
O=C(O)CC(Cc1ccc(Cl)cc1)C(=O)NCc1ccccc1 (centres undefined)	-3%	4%	-29%	-2%	8%	36
O=C(CCNC(=O)c1ccc(Cl)cc1)Nc1cccc(S(=O)(=O)N2CCCCCC2)c1	-6%[0.505 µM]	u	-22%	2%	-9%	u
COc1cc(C(c2nnnn2C(C)(C)C)N2CCN(c3nc4ccccc4s3)CC2)ccc1O (centres undefined)	10%	15µM*	12µM*	18%	25%	7
O=C1NC[C@@H](c2ccccc2)OC(=O)[C@@H](Cc2ccc(F)cc2)C/C=C\C[C@@H]1CC(=O)N(CCO)Cc1ccccc1	1%	u	16µM*	u	-14%	-14
COc1ccccc1-c1ccc(SCc2ccc(C)cc2)nn1	-6%	u	15µM*	10%	-45%	-18
COc1cc2nc(/C=C/c3cc(OC)c(OC)c(OC)c3)sc2cc1SC	3%	5.8µM*	5.8µM*	0%	2%	-26
Cc1ccc(S(=O)(=O)Cc2sc3ccccc3[n+]2C)cc1	3%	-25%	u	-6%	-15%	11
COCCCNC(=O)c1cn(CC(C)C)c(=O)c2c1c1ccccc1n2C	5%	u	-25%	-19%	-12%	-20
NC(=O)c1cccc(-c2coc3c(C(=O)NC4CCCCC4)cccc23)c1	x	u	8.2µM*	11%	-22%	-15
Cc1cc(C(F)(F)F)n(-c2nc(C(=O)N/N=C/c3ccc(F)cc3)cs2)n1	-3%	16µM*	u	0%	-42%	-25
SMILES	TDP1 block	DT40 TDP1 CPT	TDP1 cell noCPT	TGFb SMAD3 inh	HepG2 tox	IL1B secr inh
COc1cc(NC(=O)Cn2ncc(Cl)c(Cl)c2=O)c(C)cc1[N+](=O)[O-]	-1%	2.9µM*	4.6µM*	u	-26%	-95*
COc1ccc(N=CC2=C(O)c3ccccc3C2=O)c(OC)c1	3%	u	18µM*	-5%	13%	-13
CCOc1ncnc2c1sc1nc3c(cc12)COC(C)(C)C3	x	2%	6%	-1%	0%	-9
CCCCC[C@H](O)/C=C/[C@H]1CCC(=O)[C@@H]1CCCCCCC(=O)N1CCCCC1CO (some centres undefined)	x	23µM*	15µM*	0%	-1%	-23
CCOc1cc(NC(=S)Nc2cccc(OC)c2)c(OCC)cc1NC(=O)C(C)C	7%	-23%	-28%	1%	-28%	-25
COc1ccccc1C(=O)NCCC(=O)Nc1ccncc1	1%	-4%	2%	0%	-3%	-1
O=C(O)c1ccc(/C=C/c2ccc3cccc(O)c3n2)cc1	-13%	-11%	18µM*	0%	-4%	12
CCCCN(C)CCCNC(=O)c1ccc2c(c1)NC(=O)C(N1CCOCC1)S2 (centres undefined)	2%	-2%	-3%	-28%	-9%	-3
Cc1onc(-c2ccccc2Cl)c1C(=O)OCC(=O)N1CCCCC1	-3%	-21%	-29%	6%	-21%	-14
COc1ccc(-c2ccc(C3C4C=CCC(C)C4C(=O)N3Cc3ccccc3)c(F)c2)cc1C (centres undefined)	3%	x	x	4%	6%	x
CCC1NC(=O)c2cc3ccccc3cc2-n2c1nc1cc(C)cc(C)c1c2=O (centres undefined)	x	18µM*	4.1µM*	2%	-29%	15
COc1ccccc1N1CCN(C(=O)c2cccc(S(=O)(=O)N3CCCCCC3)c2)CC1	1%	u	18µM*	u	-26%	4
Cc1ccc(NC(=O)C2CCCN(S(=O)(=O)c3ccc(C)cc3)C2)cc1 (centres undefined)	2%	16µM*	16µM*	-19%	-6%	x
CN(C)CCCNC(=O)CC1C[C@H](C(=O)N2CCCCC2)[C@@]2(CCc3ccccc3)c3[nH]c4ccccc4c3CCN2C1=O (some centres undefined)	2%	21µM*	13µM*	36%	11%	u
